HCV inhibitor – inhibitors of hepatitis C virus infection. Huh7.5.1 HCVcc-Cre infection, luciferase reporter, 44 h. Potency, µM (doses to about 41.8 µM), actives largely listed as inhibitors. 340,000 tested, 3.4% active. AID 651820; active = well fitted inhibition curve with a large enough effect; inconclusive = small, poorly fitted or top-dose-only effect, or another doubt; inactive = no such curve, though single readings can be large or run the other way
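Luciferase read-out (15 sec integration) after a 15 min room-temperature substrate step quantifies HCVcc-Cre infection. Cells, 1,000 per well, had compound added 4 h post-plating, then virus at ~0.5 moi, and were cultured 44 h.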
FMDV antiviral – blocks foot and mouth disease virus; FMDV antiviral cell-based qHTS; Potency, µM (titrated, usually from 57.9 µM), most hits filed as inhibitors; AID 1159524; 410,000 tested, 1.2% active; calls by dose curve; tested in HEK293T cells; note: read-out not given here; nearly all actives have a fitted effect of over 45% in size
HCMV inh – inhibitors of human cytomegalovirus; activity change, negative = inhibition, % at 57.5 µM; AID 1259415; HFF cells, HCMV-luciferase reporter, 72 h; active compounds read low; 410,000 tested, 4.5% active; in the data active = activity change below about -60%; inconclusive = no clear call, values can overlap the other calls; inactive = above about -39%
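Steps: HFFs plated, 16 h 37C; compounds added; HCMV-luciferase added to MOI 1 PFU/cell; 72 h 37C; OneGlo reagent, 5 min room temperature; luminescence read, normalized to controls.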
Vaccinia Venus – inhibitors of vaccinia virus (Venus reporter). Vaccinia virus Venus reporter expression, fluorescence. Potency, µM (doses to about 36.5 µM), actives largely listed as inhibitors. 330,000 tested, 0.46% active; calls by dose curve; tested in A549 cells; note: nearly all actives have a fitted effect of over 30% in size
Vaccinia mCherry – vaccinia inhibition (mCherry reporter); Vaccinia virus mCherry reporter infection, fluorescence; Potency, µM (series often up to 36.5 µM), actives largely listed as inhibitors; 310,000 tested, 0.63% active; calls by dose curve; tested in A549 cells; note: nearly all actives have a fitted effect of over 35% in size
Each line names hits and unclear results; the compound was inactive in the other large screens; ! = repeats disagree. A selection: hits, their analogues and other compounds. The true share with any hit is near 7.3%.

COc1ccc2nc(C)cc(NCc3cccc(C(F)(F)F)c3)c2c1	HCV inhibitor 10µM, Vaccinia Venus inconclusive
CCOc1cc(CNc2ccc3c(c2)OCCO3)cc(Br)c1OC	HCV inhibitor 0.79µM, FMDV antiviral 25µM, HCMV inh -86, Vaccinia Venus inconclusive, Vaccinia mCherry inconclusive
Cc1ccc2sc(NC(=O)c3ccc4c(c3)OCCO4)nc2c1C	none (no result: HCV inhibitor)
CC1(C)CC(=O)C(N=Nc2ccc(Br)cc2)=C(O)C1	HCMV inh -60.3
C(=N\Nc1nc(-c2ccccc2)cs1)/c1cccs1	HCV inhibitor 10µM
Oc1ccc(Nc2nc(-c3ccccc3F)nc3ccccc23)cc1	HCV inhibitor inconclusive, HCMV inh inconclusive (no result: Vaccinia Venus, Vaccinia mCherry)
CN1c2ccccc2C(C)(C)C12C=Cc1cc(O)ccc1O2 (stereo unspecified)	HCV inhibitor 5.6µM (no result: FMDV antiviral)
Cc1ccc(N=Nc2ccc(O)c3ncccc23)cc1	HCV inhibitor inconclusive, HCMV inh -96, Vaccinia Venus inconclusive, Vaccinia mCherry 13µM
CCc1c(C)nc2nncn2c1NCc1ccc(Cl)cc1	FMDV antiviral inconclusive, HCMV inh -69, Vaccinia Venus inconclusive (no result: HCV inhibitor)
N#CC1=C(N)OC2=C(CN(Cc3ccccc3)C/C2=C\c2cccnc2)C1c1cccnc1 (stereo unspecified)	FMDV antiviral inconclusive (no result: Vaccinia mCherry)
CCCc1ccc(-c2cc(NC(=O)Cc3c(C)[nH]c4ccccc34)ccc2N(C)c2cccnc2)cc1	none (no result: HCV inhibitor, FMDV antiviral, Vaccinia Venus, Vaccinia mCherry)
O=C(NCCOc1ccccc1)c1cncc(Br)c1	none (no result: Vaccinia mCherry)
Cc1c(C#N)c(NC(=O)COC(=O)c2cc(Cl)c3c(c2)OCCCO3)n(Cc2ccco2)c1C	none (no result: HCV inhibitor, FMDV antiviral, HCMV inh)
CN(C)CCNC(=O)/C(=C/c1ccc(-c2ccc(Cl)cc2)o1)NC(=O)c1ccccc1	HCV inhibitor 10µM, FMDV antiviral inconclusive, Vaccinia Venus inconclusive
Cc1ccc(CNC(=O)Cc2c(C)c3cc4c(C)coc4cc3oc2=O)cc1	none (no result: HCV inhibitor)
Cc1cccc(CNC(=O)C2CCN(c3nc4ccc(Cl)cc4[nH]3)CC2)c1	none (no result: HCV inhibitor)
Cc1ccc(-c2cc(C(F)F)n3ncc(C(=O)N4CCc5ccccc5C4)c3n2)cc1	HCV inhibitor 11µM, Vaccinia Venus inconclusive
CCOC(=O)CCCc1ccc(/C(C)=N/NC(=S)NC)cc1	HCMV inh -95 (no result: Vaccinia Venus, Vaccinia mCherry)
Cc1ccc2c(c1)[nH]c1c(N3CCN(Cc4ccccc4)CC3)ncnc12	HCV inhibitor 3.16µM, HCMV inh -84.9, Vaccinia Venus inconclusive, Vaccinia mCherry inconclusive (no result: FMDV antiviral)
O=[N+]([O-])c1ccc(C[n+]2cccc3ccc4cccnc4c32)cc1	HCV inhibitor inconclusive, HCMV inh -96.4, Vaccinia Venus inconclusive, Vaccinia mCherry inconclusive
CC(=O)c1ccc2c(c1)N(CCCN1CCC(CCO)CC1)c1ccccc1S2	HCV inhibitor 3.2µM
COc1ccc(/C=C2/SC(=S)N(CCC(=O)N3CCN(C)CC3)C2=O)cc1	HCV inhibitor inconclusive, HCMV inh inconclusive
CC1=CC(C)(C)N=C(Nc2nc(C)c3cc(C)cc(C)c3n2)N1	HCV inhibitor inconclusive, FMDV antiviral inconclusive, HCMV inh -97 (no result: Vaccinia Venus, Vaccinia mCherry)
CC[C@]12c3[nH]c4cc(-c5ccco5)ccc4c3CCN1C(=O)[C@@H](CC(=O)NC/C=C(\C)CCC=C(C)C)C[C@@H]2C(=O)N1CCN(C(=O)c2ccco2)CC1	HCV inhibitor 13µM, FMDV antiviral inconclusive, Vaccinia Venus inconclusive, Vaccinia mCherry inconclusive (no result: HCMV inh)
O=C(CN1CCN(c2cccc(C(F)(F)F)c2)CC1)Nc1ccc2c(c1)OCCCO2	none (no result: HCV inhibitor)
CCC(=O)OCC(=O)Nc1ccc2c(c1)OCO2	none
Cc1c(Cl)cccc1NC(=O)Nc1ccc2snnc2c1	HCMV inh -103.9, Vaccinia Venus inconclusive, Vaccinia mCherry inconclusive (no result: HCV inhibitor)
Cn1nc(C(=O)OCc2ccc(F)cc2)c2ccccc2c1=O	none
O=C(c1ccoc1)N1CCN(c2cc(-c3ccccc3)nc3cc(-c4ccc(Br)cc4)nn23)CC1	FMDV antiviral 22µM, HCMV inh -63 (no result: HCV inhibitor)
CC(C)c1ccc(OCC(=O)N(Cc2cccs2)C2CCS(=O)(=O)C2)cc1 (stereo unspecified)	FMDV antiviral inconclusive (no result: HCV inhibitor)
Cc1cc(NC(=O)CCC(=O)N(Cc2ccco2)C2(C(=O)NC3CCCCC3)CCCC(C)C2)no1 (stereo unspecified)	none
Oc1cc(OCc2ccccc2)ccc1-c1[nH]ncc1-c1ccccc1	HCMV inh inconclusive, Vaccinia Venus inconclusive, Vaccinia mCherry inconclusive

Compound activity: PubChem, National Center for Advancing Translational Sciences (NCATS)
